In general, inhibition refers to the drop in the measured response relative to a control, in per cent.

In all, about 360,000 compounds went through this assay and about 5,000 (1.4%) were called active. For the sample, actives were picked, then their nearest neighbours and some compounds at random. Values without a mark were called inactive.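 How the source made its calls: active means inhibition of 50% or more, scaled per plate between neutral and stimulator controls; inactive means the rest.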

The assay can be described thus: blockers of Ca2+-induced mitochondrial swelling – biochemical, isolated mouse mitochondria, absorbance, primary screen (AID 602449).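 Further: 0% = DMSO wells given calcium and 100% = 1 mM EGTA wells.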 The settings on record: 30 min, at 10 µM, active compounds read high.
Take `CC1(C)Cc2c(cnn2-c2cccc(F)c2)C(NC(=O)c2cc[n+]([O-])cc2)C1` (stereo unspecified): the inhibition is -0.8%.
For `Cc1nc(CNS(=O)(=O)c2cc([N+](=O)[O-])ccc2C)cs1` the value was 0.4%; for `Clc1ncn(CCOc2ccccc2)c1Cl`, -3.1%; for `O=C(NCCN1C(=O)S/C(=C\c2cccnc2)C1=O)c1cccc(OC(F)F)c1`, 2.4%.
For `Cc1ccc(NC(=O)COc2ccc(-n3ccnc3)cc2)cc1Cl` the value was 83.4% (active); for `Cc1cc(NC(=O)OC(C)C)ccc1-c1ccc(NC(=O)OC(C)C)cc1C`, 0.8%.
As for `Cc1ccc(OCCNC(=O)CNC(=O)c2ccc(C)c(C)c2)cc1`, the inhibition is -0.6%.
The same measure for `COc1ccc(NC(=O)C(=O)NCC(c2ccco2)N2CCc3ccccc3C2)cc1` (stereo unspecified): 0.5%.
Take `CCOc1ncccc1C(=O)N(CC)CC(=O)Nc1ccc(NC(C)=O)cc1`: the inhibition was -0.1%.
The same measure for `Cc1cc(Br)ccc1NC(=O)c1cnc(N2CCN(c3ccccn3)CC2)c2ccccc12`: 0.4%.
Consider `COc1cc(OC)cc(C(=O)NC(=S)N2CCN(c3ccc(C(F)(F)F)cc3[N+](=O)[O-])CC2)c1`, for which the inhibition was 0.6%.
The same measure for `CCN(CC)c1ccc(NC(=O)c2ccc(=O)[nH]c2)cc1S(=O)(=O)Nc1ccc(OC)cc1`: -0.4%.
For `CCCc1nc2c(c(=O)c3ccccc3n2C)c(=O)n1C1CCCCCC1` the value was 77.9% (active); for `CC(C)OCCCNc1ncnc2c1[nH]c1ccc(F)cc12`, 88.4% (active).
For `CC1=C(C/C=C(\C)CCCC(C)CCCC(C)CCCC(C)C)C(=O)c2ccccc2C1=O` (stereo unspecified) the value was -2.2%.
As for `Fc1ccc2[nH]c3c(N4CCSCC4)ncnc3c2c1`, the inhibition is 80.7% (active).
The same measure for `Cc1cc(C)cc(NS(=O)(=O)c2ccc(Oc3ncc(C(F)(F)F)cc3Cl)cc2)c1`: 50.8% (active).
Take `OC[C@@H]1CN(Cc2ccc(-c3ccccc3)cc2)C[C@H](n2cnc3c(NC4CCCC4)ncnc32)O1`: the inhibition is 17.2%.
The same measure for `c1ccc2c(C[n+]3csc4ccccc43)cccc2c1`: -1.7%; for `Cc1nn(-c2ccccc2)c2sc(C(=O)N(Cc3ccco3)C(C)C(=O)NC(C)(C)C)cc12` (stereo unspecified): -3.6%; for `Cc1cc(C)c(NC(=O)c2oc3ccccc3c2COc2ccccc2)c(C)c1`: 1.5%.
For `COc1cc2c(C(=O)N3CCN(C)CC3)c(CSc3ccccc3)n(C)c2cc1Br` the value was -3.4%; for `c1ccc(C(=NNc2nc3ccccc3s2)c2ccccn2)cc1`, 0.3%.
For `COc1ccc(CCNC(=O)CN2C(=O)COc3ccc(S(=O)(=O)N4CCCC4)cc32)cc1OC` the value was 0.6%; for `Cc1ccc(-n2ncc3c(Nc4cccc(C(=O)O)c4)ncnc32)cc1`, 3.4%; for `OC(c1ccccc1)c1nccn1Cc1ccccc1` (stereo unspecified), -1.7%.
Regarding `CC(C)CC(=O)Nc1ccc(Cc2ccncc2)cc1`, the inhibition is 1.5%.
For `Cc1nn(C)cc1C(=O)NNC(=S)Nc1ccc(Cl)cc1`, the inhibition was 1.7%.
The same measure for `CC1=C(C(=O)N(C)C)CC(CC(=O)NCCc2ccccn2)C(=O)N1CCC1=CCCCC1` (stereo unspecified): -0.3%.
The same measure for `O=c1cc(O)c(-c2cccc(C(F)(F)F)c2)c(Cl)[nH]1`: 3.7%; for `Cc1ccc2c(c1)C1CN(C)CCC1N2C(=O)c1ccccc1NS(=O)(=O)c1ccc(F)cc1C` (stereo unspecified): -0.2%; for `CCc1oc(-c2ccc(OC)cc2)c(C(=O)OCCCCCO)c1C(C)OCCO` (stereo unspecified): 0.2%.
For `CC(=O)c1c(C)[nH]c(C(=O)COC(=O)CCOc2ccc(C)cc2)c1C` the value was -2.4%; for `COc1cccc(CNS(=O)(=O)c2ccc3c(c2)CC(C)N3C(=O)C2CCC2)c1` (stereo unspecified), 90.4% (active); for `CC(=O)c1c(C)[nH]c(C(=O)Nc2cc(S(=O)(=O)N(C)C)ccc2C)c1C`, -1.8%.
With `O=C1CCC(C(=O)OCC(=O)Nc2ccc(OC(F)F)cc2)=NN1`, the inhibition was -0.6%.
For `O=C(O)c1ccc([N+](=O)[O-])cc1Sc1ccsc1` the value was 0.7%; for `COc1cc(NS(=O)(=O)c2ccc(NC(=S)NC(=O)c3ccccc3)cc2)nc(OC)n1`, -1.6%; for `CCn1nnc(NC(=O)c2c(OC)cccc2OC)n1`, -1%.
For `O=C(Nc1cccc(Cl)c1)c1cncn1-c1ccc(F)cc1` the value was -1.7%; for `Cc1ccc(CC(=O)Nc2ccc(OC(F)F)c(Cl)c2)cc1C`, 60% (active).
The same measure for `CC(C)c1ccc(NC(=O)NC2CCCCC2)cc1`: 0.2%; for `Cc1ccccc1N1CC(C(=O)Nc2nnc(SCCC3OCCO3)s2)CC1=O` (stereo unspecified): -2.6%; for `COc1ccc(N(C)S(=O)(=O)c2ccc3c(c2)CC(C)N3C(=O)C2CC2)c(OC)c1` (stereo unspecified): 0.9%.
`O=C(OC1CCOC1=O)c1cccc(S(=O)(=O)Nc2ccc(F)cc2)c1` (stereo unspecified): the inhibition was 2.8%.
The same measure for `CC1(C)CC(=O)c2cc(OCC(=O)NCC3CCCO3)ccc2O1` (stereo unspecified): -1.4%; for `Cc1ccc(C)c(NC(=O)C2CC(=O)N(C(C)C)C2)c1` (stereo unspecified): -0.7%.
The same measure for `O=C(Nc1nc2ccc([N+](=O)[O-])cc2s1)c1ccncc1`: 68.5% (active); for `COc1ccc(/C=C2\CCCC3C2=NN(C(=O)c2scnc2C)C3c2ccc(OC)cc2)cc1` (stereo unspecified): -3.7%; for `CCc1ccc(C(=O)NNC(=O)C2CCN(c3ncnc4sc(C)c(C)c34)CC2)cc1`: -0.3%.
For the compound `CC(=N\NC(=O)c1cc(Br)ccc1O)/C(=N/O)C(=O)Nc1ccccc1`, the inhibition was 76.8% (active).
For `O=C(NCc1ccccn1)c1cnc2sccn2c1=O` the value was -2.8%.
As to `O=C(Nc1cccc(S(=O)(=O)NC2=NCCC2)c1)c1ccc(F)cc1F`, the inhibition was -0.6%.
For `COC(=O)[C@]1(S(=O)(=O)c2ccccc2)C[C@@H]2ON=C(c3ccc(OC)cc3)[C@@H]2C1`, the inhibition is 1%.
The same measure for `COc1ccc(S(=O)(=O)N2CCOCC2)cc1NC(=O)Cc1c(F)cccc1Cl`: -0.8%; for `CN(CC(=O)Nc1ccc(OC(F)(F)F)cc1)C(=O)C1CCC1`: -0.8%; for `COc1cc(CNCc2ccc(OC)c3ccccc23)cc(OC)c1OC`: 90.9% (active).
The same measure for `COc1ccc(NC(=O)c2cc3nc(-c4ccccc4)cc(C)n3n2)cc1OC`: 2.1%; for `CC(=O)Nc1cc(-c2ccccc2N(C)C)cn2c(-c3ccc(F)c(Cl)c3)cnc12`: 0.4%.
For `COc1ccccc1Oc1ccc(S(=O)(=O)Nc2cccnc2)cc1` the value was 82.5% (active).
`Clc1ccc(C2=CSC3=Nc4cccc5cccc(c45)N23)cc1`: the inhibition is 6.8%.
As for `Cc1c(C(=O)NCCN2C(=O)S/C(=C\c3cccs3)C2=O)cccc1[N+](=O)[O-]`, the inhibition was 1.1%.
Consider `COc1ccccc1C(=O)NC(=S)Nc1ccc(N2CCOCC2)cc1`, for which the inhibition was -1.6%.
The same measure for `CCCCc1nc(NCCN)c(C#N)c2c1CSC(C)(C)C2`: 108% (active).
For `Cc1ccc(N(CCC(=O)O)S(=O)(=O)c2cccc(C(F)(F)F)c2)cc1` the value was 1.1%; for `Cc1cccc(NC(=O)Nc2cccc(Oc3c(F)c(F)c(F)c(F)c3F)c2)c1`, 93.2% (active); for `c1csc(-c2nnc(COc3ncnc4sccc34)o2)c1`, 1.9%.
Turning to `COc1ccc([N+](=O)[O-])cc1NCC(=O)c1ccc(C)cc1`, the inhibition is 0.6%.
Turning to `CC1(C)C2CC=C(/C=N/NC(=O)C3CC3)C1C2` (stereo unspecified), the inhibition is -1.7%.
Consider `Cc1ccc(SCCSc2ncccn2)cc1`, for which the inhibition was 1.5%.
The same measure for `CC1=C(C(=O)NC2CC(C)(C)Cc3c2cnn3-c2ccc(C)cc2)OCCO1` (stereo unspecified): -0.2%; for `O=c1c2ccccc2nc2n1C(CSCc1cccc(C(F)(F)F)c1)CS2` (stereo unspecified): 54% (active).
For `O=C(CNC1CCCCC1)NCC1(c2ccccc2)CCCC1` the value was -0.9%; for `Nn1cnnc1N/N=C/c1cc([N+](=O)[O-])c(Cl)cc1Cl`, 0.6%.
The same measure for `COc1cccc(NC(=O)CSc2nnc(-c3cccnc3)o2)c1`: -1.2%; for `COc1cccc(NC(=O)c2ccccc2N(Cc2ccccc2)S(C)(=O)=O)c1`: 0%.
Consider `COC(=O)[C@@]12C[C@@H](CC(=O)NCc3cccc(C(F)(F)F)c3)C(=O)N(Cc3ccco3)C1=CCC(C)(C)C2`, for which the inhibition was -0.5%.
Turning to `Clc1ccc(-c2cc(-c3ccccn3)on2)c(Cl)c1`, the inhibition was 2.1%.
`O=C1NC[C@H](CCCCN2C[C@H](Cc3ccccc3)N(Cc3ccccc3)C(=O)C2=O)N(CCc2ccc(O)cc2)C1=O`: the inhibition was -0.9%.
Take `O=C(NNc1ccccc1Cl)C(O)(c1cccc(C(F)(F)F)c1)c1cccc(C(F)(F)F)c1`: the inhibition was 90% (active).
The same measure for `Nc1nc(CSc2nnnn2-c2ccccc2)nc(Nc2ccccc2)n1`: 0%; for `CC(C)Cc1nnc(NC(=O)CCC(=O)Nc2ccc3cn[nH]c3c2)s1`: 2%; for `Cc1cc(C)c(SCCc2ccncc2)c(C)c1`: 90.9% (active).
For `Cc1ccccc1C(=O)NC(=S)NC1CC1` the value was 1.7%.
The same measure for `COc1cccc(NC(=O)C(Sc2nnnn2C)c2ccccc2)c1` (stereo unspecified): -1.4%.
With `CCOc1ccc(N2C(=O)/C(=C/c3ccc(C)o3)N(C)C2=S)cc1`, the inhibition was 4.3%.
The same measure for `CC1CN(C(=S)Nc2ccc(S(N)(=O)=O)cc2)CC(C)O1` (stereo unspecified): -0.5%.
The same measure for `CC1CCCCC12NC(=O)N(CC(=O)OCc1c(F)cccc1Cl)C2=O` (stereo unspecified): 1.5%.
Turning to `COc1ccc(NS(=O)(=O)c2ccc(Oc3c(C#N)cccc3C#N)cc2)cc1`, the inhibition is 91.6% (active).
`Brc1ccc(Nc2c3c(nc4ncnn24)CCC3)cc1`: the inhibition is -4.1%.
The same measure for `N#C[C@]1(S(=O)(=O)c2ccccc2)C[C@@H]2ON=C(c3cccc(Br)c3)[C@@H]2C1`: 72.4% (active); for `O=S1(=O)CC(N2CCC(Cc3ccccc3)CC2)CN1Cc1ccccc1` (stereo unspecified): 0.9%.
As to `O=C(Nc1ccc2c(c1)OCCO2)c1ccc(Cl)c(S(=O)(=O)N2CCCCC2)c1`, the inhibition is 9%.
For `CCCCNC(=S)NNC(=O)c1cc(C)on1` the value was -1.2%.
The same measure for `CN(c1cccc(NC(=O)Nc2ccc(Cl)cc2)c1)S(C)(=O)=O`: 92.2% (active); for `S=C(NCc1cccs1)Nc1ccc(Cl)cc1`: 23.7%.
